# The whole screen tested about 200,000 compounds, of which about 18,000 (9%) were called active. The sample holds actives, similar compounds and a random draw of the others, so the mix is not that of the screen. Values without a mark were called inactive. No stated cut-off is given here; in the data, active means inhibition above about 50%; inactive means the rest.
# Assay: Leishmania major promastigote growth inhibition, primary screen (AID 1063);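 further: promastigotes grown with compound for 44 hours at 28 °C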
# Conditions: Leishmania major promastigotes, resazurin fluorescence viability; at 10 µM; stronger effect = higher value
row,SMILES,inhibition
1,C/C(N)=C(/C#N)C(=O)COC(=O)CNS(=O)(=O)c1ccc(C)cc1,-2.53%
2,Cc1c(C(=O)N2CCOCC2)[nH]c2ccc(OCc3ccccc3)cc12,88.8% (active)
3,O=C(O)C1CC=CCC1C(=O)Nc1ccccc1C(=O)N1CCN(c2ccccc2)CC1 (stereo not drawn),-4.97%
4,CCOc1ccc(C(=O)NC(=S)Nc2ccc(N3CCOCC3)c(Cl)c2)cc1[N+](=O)[O-],100% (active)
5,Cc1ccc(NC(=O)c2ccc(Oc3ncccn3)cc2)cc1,7.15%
6,COC(=O)c1c(CCl)noc1C(=O)NC(C)C,100% (active)
7,CCSc1nc(C)c(CCOc2cccc(C)c2)c(=O)[nH]1,-3.36%
8,CCCC(C(=O)NCc1ccco1)N(C(=O)CNS(=O)(=O)c1ccccc1)C1CCCC1 (stereo not drawn),60% (active)
9,CCC(=O)Nc1ccc(C(=O)N2CCN(C(=O)c3ccco3)CC2)cc1,0.95%
10,COc1ccccc1CC(NC(C)=O)C(=O)NC1CCN(C(=O)Nc2ccccc2Cl)CC1 (stereo not drawn),-3.45%
11,Cc1cc(C(=O)N/N=C\C(Br)=C\c2ccccc2)c(C)o1,12.7%
12,CC(=O)N1CCN(S(=O)(=O)c2c(F)cc(F)c(Cl)c2F)CC1,0.83%
13,CCOc1ccc(-n2c(O)c(/C=N/Nc3nnc(C)c(=O)[nH]3)c3ccccc3c2=O)cc1,3.53%
14,Cc1cc(NC(=O)CN2C(=O)NC(C)(CCc3ccccc3)C2=O)no1 (stereo not drawn),2.34%
15,Cc1nnsc1C(=O)N/N=C/c1cccc(C(F)(F)F)c1,12.3%
16,Cn1cc(S(=O)(=O)N2CCC(Cc3ccccc3)CC2)c(=O)n(C)c1=O,-5.82%
17,O=C(c1ccc2c(c1)N(Cc1ccc(F)cc1)C(=O)c1ccccc1S2(=O)=O)N1CCN(c2ccccn2)CC1,97% (active)
18,O=c1c2c(nc3n1CCCCC3)sc1c(O)cccc12,-1.41%
19,COc1ccc(S(=O)(=O)N(C)C)cc1NC(=O)CSc1ncccn1,6.96%
20,O=C(Cn1cnc([N+](=O)[O-])n1)NCCc1ccccc1,21.8%
21,S=C(Nc1ccc(Br)cc1Cl)N1CCC2(CC1)OCCO2,-4.82%
22,Cc1ccsc1C(=O)OCC(=O)c1cc(C)n(CC2CCCO2)c1C (stereo not drawn),-1.1%
23,CCC(C)(C)n1nnnc1C(c1cccs1)N1CCN(c2nc3ccccc3s2)CC1 (stereo not drawn),81.4% (active)
24,CCOc1ccc(NC(=O)CC2C(=O)N(c3ccccc3)C(=O)N2CCOC)cc1 (stereo not drawn),-1.57%
25,CCc1cccc(NC(=O)CCNS(=O)(=O)c2cccc3nonc23)c1,-7.76%

row,SMILES,inhibition
1,COc1ccc(-n2cnc3cc(NCc4ccco4)ccc32)cc1,90.2% (active)
2,O=C(CO/N=C/c1ccc(OC(F)F)cc1)NCc1ccc(F)cc1,6.32%
3,O=C(Cc1ccc(Cl)cc1)NCc1nc(-c2ccccc2)no1,-1.26%
4,N#Cc1c(N)nc2c(c1N)CC(C(F)(F)F)O2 (stereo not drawn),1.43%
5,CC1=C(C(N)=O)C(c2sccc2C)n2nnnc2N1 (stereo not drawn),-2.53%
6,CC1=CC=CC2=N/C(=N\S(=O)(=O)c3ccc(F)cc3F)c3ccccc3CN12,2.41%
7,Cc1ccc(C(=O)N2CCN(S(=O)(=O)N3CCOCC3)CC2)cc1,-2.24%
8,CCOC(=O)c1cnc(-n2nc(C)cc2C)nc1-n1nc(C)cc1C,33%
9,Cc1ccc(-c2nn(-c3ccccc3)cc2CN(Cc2ccccc2)C(=O)CCC(=O)O)o1,-2.65%
10,Cc1nnc(SC(C(=O)Nc2cc(Cl)cc(Cl)c2)c2ccccc2)[nH]c1=O (stereo not drawn),-10.6%
11,COc1ccccc1NC(=O)/C=C/C(N)=O,59.7% (active)
12,CC1(C)CC(CCC(=O)Nc2ccccc2Cl)C(=O)O1 (stereo not drawn),-7.36%
13,Cc1c(C(N)=O)sc2ncn(CCOc3ccccc3)c(=O)c12,15.6%
14,O=C(Nc1ccccc1Cl)c1ccc2nsnc2c1,-3.57%
15,CC1(C)C(c2cccs2)=[N+]([O-])C2(CCCCC2=O)N1O (stereo not drawn),-6.22%
16,COC(=O)c1c(NC(=O)CN2C(=O)NC(CCc3ccccc3)C2=O)sc2c1CCCCC2 (stereo not drawn),28.1%
17,CSC1=N/C(=C\c2ccc3c(c2)OCO3)C(=O)S1,17.7%
18,CCOC(=O)CSc1nc2ccc(C)cc2[nH]1,-4.89%
19,Cc1cc(C(C)(C)C)cc(C)c1N,3.48%
20,N#Cc1c(NC(=O)C2CCCO2)sc2c1CCCCC2 (stereo not drawn),0.81%
21,O=C(CSc1ccccc1F)NC1CCS(=O)(=O)C1 (stereo not drawn),1.43%
22,C/C(=N\Nc1nc2ccccc2[nH]1)c1cccs1,77.2% (active)
23,CCN(CC)S(=O)(=O)c1ccc(N2CCOCC2)c(NC(=O)C2COc3ccccc3O2)c1 (stereo not drawn),26.2%
24,COc1cccc(OC)c1C(=O)OCC(=O)/C(C#N)=C(\C)N,-3.93%
25,COc1ccc(C(=O)Nc2sc(C)c(C)c2CN2CCOCC2)cc1,-3.61%

row,SMILES,inhibition
1,CCCCOC(=O)CCCc1ccc([N+](=O)[O-])cc1[N+](=O)[O-],0.48%
2,O=c1cc(CN2CCN(c3cccc(Cl)c3)CC2)c2cc3c(cc2o1)CCCC3,5.66%
3,Cc1ccc(N2C(=O)SC(N(CC(=O)O)c3ccc(C)cc3)C2=O)cc1 (stereo not drawn),-0.34%
4,N#Cc1c(NC(=O)C2CC(Cl)=CCC2C(=O)O)sc2c1CCCCC2 (stereo not drawn),-8.36%
5,COCCNC(=S)Nc1cc(S(=O)(=O)N2CCOCC2)ccc1N1CCCCC1,-2.67%
6,CC(=O)Nc1ccc(Nc2nc3c(S(=O)(=O)c4ccc(C)c(C)c4)nnn3c3ccccc23)cc1,3.4%
7,COC(=O)CSc1nccc(-c2cccs2)n1,1.92%
8,CCNC(=S)NNC(=O)c1ccc2ncccc2c1,-8.24%
9,O=c1[nH]c(CN2CCOCC2)nc2scc(-c3ccccc3)c12,-8.93%
10,O=[N+]([O-])c1cccc(Nc2c3ccccc3nc3ccccc23)c1,69.1% (active)
11,CC1(C)C2CC=C(/C=N/NC(=O)c3ccc(Cl)cc3)C1C2 (stereo not drawn),96% (active)
12,Cc1ccn2cc(C(=O)NC3CCN(Cc4ccccc4)CC3)nc2c1,4.6%
13,O=S(=O)(Nc1ccc2cn[nH]c2c1)c1ccccc1,6.15%
14,O=C1c2ccccc2NC(c2ccccc2O)N1NS(=O)(=O)c1ccccc1 (stereo not drawn),7.23%
15,O=C(COc1ccc(Cl)cc1[N+](=O)[O-])N1CCCCC1,-1.15%
16,Cc1cc(C(=O)N/N=C/c2cc([N+](=O)[O-])cc(C)c2O)n[nH]1,80.3% (active)
17,Cc1cccc(-n2cc(CN3CCN(C(=O)c4ncn[nH]4)CC3)c(-c3cccc(F)c3)n2)c1,89.9% (active)
18,CC(OC(=O)c1ccc2ccccc2n1)C(=O)c1ccccc1 (stereo not drawn),-9.05%
19,Cc1ccc(Nc2c(F)c(F)c(F)c(F)c2C(=O)O)c(C)c1,-6.66%
20,CC(=O)NC1C(OCc2ccccc2)OC(COC(C)=O)C(OC(C)=O)C1OC(C)=O (stereo not drawn),55.7% (active)
21,CSc1sc(C)cc1C1C(C#N)=C(N)N(c2cccnc2)C2=C1C(=O)CCC2 (stereo not drawn),7.04%
22,Cc1ccc(CC2CC(=O)N(c3nc(C)cc(C)n3)C2=O)cc1 (stereo not drawn),-5.05%
23,Cc1cc(-c2nnc(CCC(=O)NC(c3ccccc3)c3ccccc3)o2)no1,5.43%
24,C/C(Cn1nnc2ccccc21)=N\OC(=O)c1cc(F)c(F)cc1Cl,2.7%
25,Cc1ccc(-c2csc(NC(=O)c3cnccn3)n2)cc1C,-7.05%

row,SMILES,inhibition
1,COC(=O)Cn1cc(/C=C/[N+](=O)[O-])c2ccccc21,27.7%
2,CCOC(=O)c1ccc(NC(=O)CSc2nnc(COc3ccccc3OC)n2C)cc1,89% (active)
3,Cc1cc([N+](=O)[O-])ccc1NC(=O)c1ccc(NC(=O)C(C)C)cc1,-5.33%
4,Cc1ccc(NC(=O)COc2ccc(-n3ccnc3)cc2)cc1Cl,86.5% (active)
5,COc1ccc(NS(=O)(=O)c2ccc(O)c(C(=O)OCC(=O)NC3CCCCC3)c2)cc1,-3.84%
6,COc1cccc(/C=N\NC(=O)C2=NNC(=O)C2C)c1O (stereo not drawn),-7.2%
7,CCOC(=O)c1ccc[n+](CC(=O)Nc2ccccc2OC(F)F)c1,1.13%
8,O=S(=O)(c1ccc(F)cc1)N1CCN(Cc2ccccc2C(F)(F)F)CC1,51.1% (active)
9,O=C(CP(=O)(c1ccccc1)c1ccccc1)N1CCOCC1,-9.31%
10,CCC(=O)c1ccc(OCC(O)CN2CC(C)OC(C)C2)cc1 (stereo not drawn),87.5% (active)
11,Cc1cc(C)c(OCCN2CC(C)OC(C)C2)c(Br)c1 (stereo not drawn),88.1% (active)
12,CC(=O)c1cccc(NC(=O)Nc2ccc(C)cc2)c1,-3.66%
13,COc1ccc(CCNC(=O)COC(=O)/C=C/c2cccs2)cc1OC,4.8%
14,COc1ccc2c(c1)C(SCC(=O)NCc1ccccc1)CC(C)(C)O2 (stereo not drawn),-6.83%
15,O=C1N/C(=C/c2cccs2)C(=O)N1Cc1ccc(F)cc1,-5.2%
16,CC(C)NC(=O)NC(=O)CSc1nnc(-c2ccccc2F)n1N,-1.13%
17,COC(=O)/C(=C1\Oc2ccc(C(C)(C)C)cc2S1)C(F)(F)F,-4.31%
18,COCCN(C(=O)CCC(=O)Nc1nccs1)C(C(=O)NC(C)(C)C)c1ccc(Cl)cc1 (stereo not drawn),-1.47%
19,COc1ccc(CC(NC(C)=O)C(=O)NC2CCN(C(=O)C3CC3)CC2)cc1OC (stereo not drawn),-1.59%
20,COc1ccc(C(=O)OCC(=O)NCC2CCCO2)cc1[N+](=O)[O-] (stereo not drawn),-1.01%
21,O=C(Cn1ncc(N2CCCC2)c(Br)c1=O)c1ccc(Cl)cc1,1.31%
22,COc1ccc(CC(=O)NC(C)CCc2ccccc2)cc1 (stereo not drawn),-3.88%
23,Cc1ccc(/C=N/NC(=O)Cn2ccc(C(F)(F)F)n2)o1,-8.92%

# Reference: PubChem BioAssay AID1063 (University of Pittsburgh Molecular Library Screening Center, 2008)
